Laboratory results from the supplement of paper PMC11417369.
In all, about 25,000 sequences were measured (“ln(normalized median fluorescence intensity)”: median about 7.1, highest 2% from about 10 on). For the sample, the highest values were picked, then their nearest neighbours and some sequences at random.

What follows are sequences tested on PfSIP2 AP2 domain 1 (GST-tagged) (assay: gcPBM binding intensity (ln(normalized median fluorescence intensity)); higher = stronger DNA binding).
How it was run: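 Alexa488 anti-GST antibody, scanned at 488 nm, detected GST-tagged P. falciparum DNA-binding domains that had been expressed in E. coli and incubated for 1 h on an Agilent 4 × 180k array. The array carried primer-extended double-stranded 36-bp intergenic genomic probes and negative controls. Binding intensity is the highest Masliner-normalised natural-log median intensity across replicate spots of either orientation of each probe.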

| Sequence | gcPBM binding intensity (ln) |
| --- | --- |
| TTTTATAAACAGAGGGGTACGGGAAAAAAAAAAAAA [XGTACX_site1480] | 7.11 |
| TAATGATAAATACATACACACAAAAAATAATATATA [CACACA_site2576] | 6.85 |
| TATTTATTTTTTTTTGTGCACTTAATATAATCTTAC | 10.4 |
| AAATATTCATAGTATACACACATTTATTTATAACCA [CACACA_site6502] | 6.9 |
| TAAAAGAAATAATATACACACATATATAAAAATAAA [CACACA_site1329] | 6.86 |
| TATTATTATTTTATGGTGCAAAAAAAAAAAAAAAAA | 10.6 |
| TAAAATTTAAAATATACACACAAAAAGTTATTACAA [CACACA_site4080] | 6.93 |
| TTTGTAGTTTGCACATGTACACATTTCAAAATAAAG [XGTACX_site7568] | 7.49 |
| AAAATAAAAATAAAAGCACACATAAATATATATATA [CACACA_site8409] | 8.73 |
| TATTTACACCCATGCGCACACATAAATAAATAATAG [CACACA_site5350] | 8.34 |
| TATATAATATATATAGTGCATAAGTTCAAAAGAATA [GTGCAC_site9805] | 8.73 |
| ATATCGTTATTTTTATGTACTAAAATATTTAATTAT [XGTACX_site3516] | 7.09 |
| GACTGAACAACATAATGTACATTTATAAGTATATAT [XGTACX_site3813] | 7.15 |
| TAGTTAACAAATAATGCACACAAATGGATAAAATTA [CACACA_site9240] | 7.83 |
| TTCTTTTTAATGTCGGTGCAACTCCATAAAAACAAA [GTGCAC_site9488] | 10.8 |
| TATATTATTAATTAAGCACACATTATTTTTATAATA [CACACA_site3982] | 6.89 |
| TTTTTATGGACTATGGTGCATTATATATAAATGAAA [GTGCAC_site9557] | 10.6 |
| TATGTATGTGCTTGTGCGCACCGATAATATAGCCAA | 9.96 |
| TATTATTTTTCATATGCATGCAAAAATAAAAAAATA [TGCATGCA_site350] | 7.05 |
| TATATATAATATAGTGCATGTAAAAAATAAACCATG [TGCATGCA_site932] | 9.18 |
| ATTTTTTTGGTAATTTGTACATAATATATACATAAT [XGTACX_site3742] | 7.21 |
| AAAATATAAAATAATGCACACATAAACAAAAAATCA [CACACA_site8382] | 7.33 |
| ACACATACACATTAGGTGCATATATTTCAATATTAC [GTGCAC_site9423] | 10.3 |
| CATACACATTTCATATGTACATAGATTGAAGGGAAG [XGTACX_site116] | 7.21 |

| Sequence | gcPBM binding intensity (ln) |
| --- | --- |
| TTATATGGCTCCATTTGTACGCATCCATGTTTTTAT [XGTACX_site6590] | 6.99 |
| ATGTTTTAATGAGGTTTGCACTATATTTTAATGAAC | 8.64 |
| TTTAACTTTTATATAACACACATATTGTAATTATGT [CACACA_site6486] | 7.05 |
| TTATGGTGCATGAAATCACACATTGATATATATGCT [CACACA_site5352] | 11.3 |
| AGGTATATATTACAAGTGCACTGTAAAATTAAAATT | 10.7 |
| GATAAAATCACTGGTGCATGTAGATATATAATATTA [TGCATGCA_site589] | 10.5 |
| TTATTATTATAAAATTGTACTTGGTATATTAACATA [XGTACX_site5829] | 6.98 |
| TTTTTTTTTTTTTGGTGTACCATAGGTAAAATGATT [XGTACX_site8020] | 7.2 |
| TATAAACCCACCTACACACACAACGTAAATGCATTG [CACACA_site2238] | 7.01 |
| AAAAAAAAATATATATATATATATATATAATAAAAA [CACACA_negctrl_site639] | 7.48 |
| ATTTTGATGATGTATGCACACATTGAAAATGAGAAA [CACACA_site2916] | 9.12 |
| TTATAATTTTAATGTGCACACAATTAAAATATTATA [CACACA_site5172] | 9.21 |
| AATTATTGTGAAGGGAAAACAAAAAAGTTTATAATT [CACACA_negctrl_site1337] | 6.87 |
| AATAAAAATAATATAGTGCATAATATAAGGAAAAAA | 9.36 |
| GTACATTGTAAGGATGGAAAAGCTAAACATTATAAT [XGTACX_negctrl_site339] | 6.99 |
| ACATATTATATATGTGTGCACATATATATATATTTA [GTGCAC_site9591] | 8.7 |
| ATAATATATGTATGTATGCACTTTTATTATTTTTTT | 8.01 |
| ATAATGAAGACTTTTTTACACACTTCATATATTATA [CACACA_site8630] | 6.96 |
| TAATATGAAATGTGTACACACGCACCCACAAAAAAA [CACACA_site8949] | 10.7 |
| AAAAAAAAAAAAAGTGCACACGATTTAAGGCCTATA [CACACA_site2823] | 10.9 |
| ATATTATATATATACACACACACATGCATGCACCTA [CACACA_site106] | 11.1 |
| CATATAAAAATGTGCACACACACACCCATATATATT [CACACA_site1526] | 9.06 |
| ATGAATATAATGAAGTGTACATAAAAATAATAAATA [XGTACX_site2481] | 7.11 |
| TCATATATATTATACACACACATATATAAATATATA [CACACA_site967] | 7.03 |

| Sequence | gcPBM binding intensity (ln) |
| --- | --- |
| ATATGTATGTATTTATTATTGTGCATTGTATTTATA [CACACA_negctrl_site664] | 7.44 |
| TAATATAATATATAGGTGCAATATTAACAAAAATTT | 9.61 |
| GTATAATATTTTAATGCACACACACTAATAAAAAAA [CACACA_site8939] | 7.65 |
| TGCACGCACAGACACACACACAACTAAAAAATAATG [CACACA_site7250] | 7.33 |
| AAATAATATTGAAAAGTGCATATTTTTGTTGATATA | 8.42 |
| ATATATAACGGGCACACACACATTTACGTATGAATA [CACACA_site1833] | 7.39 |
| AAAAAAAAAAAAAACACACAGAACAATATATAAATA [CACACA_site982] | 7.11 |
| TAAAAAAAATCATTCACACATATATGAAAAAAAAAA [CACACA_site5546] | 6.72 |
| TATGTGCACCCATATACACACACAAATACAATGATA [CACACA_site8295] | 12.3 |
| TTTTAAAAAACAAACACACACGTAGAAAAAAAAAAA [CACACA_site4608] | 6.99 |
| TTGTATATTTTATGTACACACAATAAGTTAATATAA [CACACA_site4655] | 7.29 |
| TATATATATATATTCACACATAAAAATAAAATAAAA [CACACA_site4774] | 8.88 |
| ATATTCTTGTTTAATACACACTGTAGTATTATATAT [CACACA_site4400] | 7.17 |
| TATATATAGAAACACACACACACATATATATATATA [CACACA_site4116] | 9.25 |
| AATTTATTTTTAAAAAGTACATACTTAAGAAAACGA [XGTACX_site3660] | 7.59 |
| ATGTAGATAAAACGTGTGCACATGTTTTTTGTTATT | 8.7 |
| ATATATATATAGTGCACACATATAAAATATATATAA [CACACA_site2745] | 10.3 |
| TTGTTCTTTTTTTTTTTATTTTTTAATTTGAAAAGA [CACACA_negctrl_site209] | 7.03 |
| GGTATATTAAAATAGGTGCATAAAACTAAGAGAAAA [GTGCAC_site9781] | 11 |
| AAAAATAAATATACATGTACATAATAATAATATATA [XGTACX_site8359] | 6.97 |
| ATAATTAAGTTATGTGTGCACTGTTAAAAATAAATG | 10.4 |
| ATATATTATATTATATGTACTTAAAAAAGTGCAAAG [XGTACX_site318] | 8.67 |
| AAATGAATATTCATAGTGCAATATATAAATGAAAAT | 7.94 |
| ATATATTTTTATGTAGTGCATTTAAATAATAAATGC | 8.42 |

| Sequence | gcPBM binding intensity (ln) |
| --- | --- |
| TTTTTTTTTTTTTTGGTGCGTTTATATATAAATATA | 8.81 |
| GCAAATCATGCTATGGTGCATATGTAAGATGAGCAT | 10.6 |
| CACGCGCACCAACACACACACACACCCATATATATA [CACACA_site2204] | 10.6 |
| AATAGGTGCCTTTTTTCACACACATGTCAACTAAAT [CACACA_site8846] | 9.34 |
| ATATATGACTAATAAAGTACATACTTCATATAATTA [XGTACX_site6699] | 7.06 |
| TACAAACACCCATATACACACAAAAAAAAAATAAAA [CACACA_site5421] | 7.05 |
| AAAAATTTAATTATTTGTACATAAAATACATTTCTG [XGTACX_site791] | 6.81 |
| TTTTTTTTTGGGGGTGCATGCAAGACATATATTTAA [TGCATGCA_site228] | 11.6 |
| AAGAAGAAACGGAAAAGTACAAAGAAGAAATAAGTA [XGTACX_site3680] | 6.85 |
| TAATGTTGAGAATTTTGTACATATAGATCAATTTAT [XGTACX_site5426] | 6.84 |
| AAATATAAAGTGCACACACACAAAAAAAGAAAAAAA [CACACA_site6452] | 11.2 |
| AAGTAGTGTTAATACTGTACTTATATTTTTTATTAT [XGTACX_site8264] | 6.92 |
| TTTTATATTTTAAGAGTGCATTTTATATCTTTTTCT | 8.74 |
| TAAATATAGGGTAATAGTACATAATTATATTCTTTT [XGTACX_site3883] | 6.76 |
| TAAATTGAGTATATTACACACATATAAATATATTAT [CACACA_site4027] | 6.88 |
| TTACACATGTATTTGGTGCATGTTGTTAACAAAATA | 9.57 |
| TGTGTATATATGCTGGTGCAACTTTAAAAAATAATC | 10.1 |
| AAAAAGGAAATAATAACACACATTAATAATTATAAA [CACACA_site3401] | 6.67 |
| ACAAGTATTCCTTTTGCACACCTTTCTGCACCTTAT [CACACA_site3873] | 11.7 |
| ATAAATAATAAAAAATGTACACATATAAATATAAAG [XGTACX_site727] | 7.11 |
| TGCCCTTTGGTTATAACACACATGCACACGTAAATA [CACACA_site7750] | 7.71 |
| CTATTTTATATGTGCACACATATACACCCACAAATA [CACACA_site1131] | 9.31 |
